Source: PubChem (National Center for Advancing Translational Sciences (NCATS))
Sampled rows, rich in hits. Any-hit rate of the full collection: about 11%.
IMPase Li cell: qHTS Assay for Identifying the Cell-Membrane Permeable IMPase Inhibitors: Potentiation with Lithium; AID 1457, 2008; CHO-M1 cells, IP1 TR-FRET (IP-One), carbachol + lithium; 210,000 compounds, 0.35% hits; Potency, µM (highest dose often 59.4 µM), for inactives: at the top dose activity, negative = IMPase inhibition, hits mostly inhibitors;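 also: IP1 builds up when IMPase is blocked and the TR-FRET signal falls; potency is read from the fitted curve at half-maximal effect; plate controls were basal vehicle for no effect and high inhibitor control for full effect; nearly all actives have a fitted effect of over 50% in size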
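Lithium-sensitised IP1 accumulation assay; M1-expressing CHO cells treated 30 min at 37C with compound. Competitive antibody detection by time-resolved FRET followed a 10 min room-temperature lysis step.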
PNC assembly inh: High Content Assay for Compounds that inhibit the Assembly of the Perinucleolar Compartment; PC3M PTB-GFP, PNC prevalence imaging, 16 h; hits give low values; activity change (PNC), negative = inhibition, % at 10 µM; 140,000 compounds, 3.1% hits;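 active = readout at or below -70, meaning at least 70% loss of cells showing the perinucleolar compartment, a nuclear body marking cancer cells; inconclusive = readout between -30 and a set limit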;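 also: plate controls were DMSO wells for no effect and camptothecin positive control wells for full effect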
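Compounds are pinned in duplicate onto adhered PC3M cells stably expressing GFP-tagged PTB and incubated 16 h at 37 C. Cells are then fixed, nuclei stained with Hoechst, and PNC-positive cells counted.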
ALDH1A1 inh: qHTS Assay for Inhibitors of Aldehyde Dehydrogenase 1 (ALDH1A1); Potency, µM (series often up to 75.3 µM), for inactives: top-dose activity, negative = inhibition, actives largely listed as inhibitors; AID 1030, 2008; Purified ALDH1A1, NADH fluorescence, propionaldehyde substrate; Aldehyde dehydrogenase 1A1 (Homo sapiens), P00352; 220,000 compounds, 7.3% hits; active = well fitted inhibition curve with a large enough effect, not every such curve was filed as active; inconclusive = small, poorly fitted or top-dose-only effect, or another doubt; inactive = no such curve, though single readings can be large or run the other way;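 also: potency is read from the fitted curve at half-maximal effect; plate controls were no enzyme wells and a reference inhibitor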
IMPase cell inh: qHTS Assay for Identifying the Cell-Membrane Permeable IMPase Inhibitors. Inositol monophosphatase 1 (Rattus norvegicus), P97697. CHO-M1 cells, IP1 accumulation, HTRF TR-FRET ratio. inhibition (IP1 accumulation), % at 46.1 µM. 120,000 tested, under 10 active. AID 901, 2007; active = well fitted curve in the direction sought with a large enough effect in the signal ratio, not every such curve was filed as active; inconclusive = small, poorly fitted or top-dose-only effect, or a change in a side signal; inactive = no such curve, though single readings can be large or run the other way; the % refers to the signal ratio;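 also: cells stimulated with carbachol in lithium chloride buffer; plate controls were DMSO basal wells for no effect and reference inhibitor wells for full effect; higher means more IMPase inhibition seen as more IP1 and lower FRET ratio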
Target sequence (P97697 whole entry, looked up): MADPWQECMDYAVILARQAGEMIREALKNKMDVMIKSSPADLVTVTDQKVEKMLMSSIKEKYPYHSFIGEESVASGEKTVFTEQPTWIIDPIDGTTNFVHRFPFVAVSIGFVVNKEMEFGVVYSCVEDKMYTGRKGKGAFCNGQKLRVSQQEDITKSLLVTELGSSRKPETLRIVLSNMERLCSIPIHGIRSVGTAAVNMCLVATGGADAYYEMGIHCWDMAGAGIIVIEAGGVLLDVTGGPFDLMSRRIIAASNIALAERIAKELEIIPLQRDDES
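Measured: the HTRF emission ratio (665/620 nm) plus the 620 nm donor channel, each fitted to the Hill equation to give AC50. Cells were CHO-M1 given compounds up to 46 uM and a 30 min carbachol stimulation at 37C.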
HPGD block: qHTS Assay for Inhibitors of HPGD (15-Hydroxyprostaglandin Dehydrogenase) | 15-hydroxyprostaglandin dehydrogenase [NAD(+)] (Homo sapiens), P15428 | purified HPGD, NADH fluorescence kinetic, PGE2 substrate | Potency, µM, inactives show at the top dose activity change, negative = inhibition, most hits filed as inhibitors | 150,000 compounds, 4.3% hits; active = well fitted inhibition curve with a large enough effect, not every such curve was filed as active; inconclusive = small, poorly fitted or top-dose-only effect, or another doubt; inactive = no such curve, though single readings can be large or run the other way; also: potency is read from the fitted curve at half-maximal effect
Target sequence (P15428 whole entry, looked up): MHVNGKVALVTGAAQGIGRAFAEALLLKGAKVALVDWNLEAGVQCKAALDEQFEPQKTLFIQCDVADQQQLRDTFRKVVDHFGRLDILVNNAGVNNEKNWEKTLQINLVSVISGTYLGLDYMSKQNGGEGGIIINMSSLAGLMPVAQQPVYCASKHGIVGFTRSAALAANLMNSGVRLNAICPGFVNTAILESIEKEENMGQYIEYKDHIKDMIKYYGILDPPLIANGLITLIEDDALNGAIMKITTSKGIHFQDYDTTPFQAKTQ
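20 nM HPGD preincubated 15 min at room temperature with compound in 50 mM Tris-HCl pH 8, 0.01% Tween 20. Started with 1 mM NAD+ and 30 uM prostaglandin E2; NADH fluorescence (360/450 nm) read 5 times over 30-s intervals, last minus first.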
12-hLO inh: qHTS Assay for Inhibitors of 12-hLO (12-human lipoxygenase) | Polyunsaturated fatty acid lipoxygenase ALOX12 (Homo sapiens), P18054 | Potency, µM (highest dose often 57.1 µM), for the others: top-dose activity change, negative = inhibition, actives largely listed as inhibitors | 150,000 compounds, 0.12% hits | purified 12-hLO, xylenol orange hydroperoxide absorbance; also: potency is read from the fitted curve at half-maximal effect; nearly all actives have a fitted effect of over 55% in size
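Lipoxygenase turnover measured by absorbance at 573 and 405 nm after Fe-XO development. Human 12hLO 150 nM, arachidonate 40 uM, pH 7.0 Hepes buffer with detergent; 15 min compound preincubation, 30 min reaction.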
* = called active by the depositor; ? = inconclusive; . = no result given; [ ] = dose if it differs, or a comment. Unless noted, calls follow the shape of the dose curve; as a rule, active = well fitted curve in the direction sought with a large enough effect; inconclusive = small, poorly fitted or top-dose-only effect, or another doubt; inactive = no such curve, though single readings can be large; an effect the other way counts as inactive or inconclusive. Unless noted, % is scaled to controls: 0 for no effect and ±100 for the full control effect.

SMILES	IMPase Li cell	PNC assembly inh	ALDH1A1 inh	IMPase cell inh	HPGD block	12-hLO inh
Nc1ccc(-c2nc3ccc(N)cc3[nH]2)cc1	-29%	.	?	.	.	.
COc1ccc(/C=C2\SC(=O)N(CCC(=O)Nc3ccccc3)C2=O)cc1OC	108%	17	1%	.	-21%	-1%
COC(=O)N1CCC2(CCN(Cc3ccccc3)CC2)CC1	13%	.	5%	.	-5%	1%
Cc1nc(SCC(=O)c2ccc(Cl)s2)c2oc3ccccc3c2n1	?	-25	?	-7	2.2µM*	0%
COC(CNC(=O)c1ccc2c(c1)nc(C)n2-c1cccc(F)c1)OC	18%[38.3 µM]	19	-1%	4	11µM*	-1%
CCN(CC)c1ccc(C(=O)O)cc1	4%	10	-6%	4	-6%	1%
O=C(CN1C(=O)CSc2ccccc21)NC1CCCC1	.	?	-10%	1	.	-3%
CCOC(=O)C(C(C)=O)=C1SC2CS(=O)(=O)CC2S1 (configuration not stated)	-7%[38.3 µM]	-127*	10%	-12	-11%	3%
CCOc1cc2c(cc1OCC)C(c1ccccc1OC)OC(=O)C2 (configuration not stated)	-2%	36	11µM*	.	-9%	-1%
CCNc1ncc2nc(-c3ccc(OC)cc3)c(=O)n(Cc3cccc(OC)c3)c2n1	?	.	?	.	?	0%
Cc1ccc(NC(=O)C(C)Sc2nc(=O)cc(N)n2-c2ccccc2)cc1 (configuration not stated)	19%[38.3 µM]	-21	11µM*	3	-16%	-20%
O=C(/C=C/c1ccco1)NCc1ccc(F)cc1	-3%	.	18µM*	.	.	.
Cc1ccc(S(=O)(=O)N2CCC(C(=O)OC(C)C(=O)NCc3ccc4c(c3)OCO4)CC2)cc1 (configuration not stated)	-9%[38.3 µM]	-25	0%	-4	18µM*	-4%
O=c1cc(CO)occ1O	1%	.	-2%	1	-2%	-9%
C=CCSc1nnc(NC(=O)c2cccc(S(=O)(=O)N3CCOCC3)c2)s1	14%[38.3 µM]	-28	?	8	3.5µM*	1%
COC(=O)c1ccc(C(NC(=O)OCc2ccccc2)/C(=C/[C@@H](C)C(=O)NCc2nc3ccccc3n2C)c2cccnc2)cc1 (some centres not stated)	1%	.	2%	.	-15%	1%
COc1ccc2[nH]c(=O)c(CN(C(=O)c3ccccn3)c3ccccc3)cc2c1	5%[38.3 µM]	-92*	?	-7	?	-1%
O=C(c1cccc(F)c1)N1CCc2ccccc21	22%[38.3 µM]	?	-14%	6	-13%	-1%
CCO[C@@H]1OC(C(=O)NCc2ccccc2)=C[C@H](c2ccc3c(c2)OCO3)[C@H]1CCCO	11%	.	14µM*	.	.	.
O=C(c1ccco1)n1nc(-c2ccc(Cl)cc2)nc1NCc1ccc(F)cc1	.	.	.	-5	.	.
Nn1c(Cc2cccc3ccccc23)nnc1SCn1nnc2ccccc2c1=O	24%[38.3 µM]	?	-1%	3	-16%	-2%
Cc1ccc(S(=O)(=O)NCC2CCC(C(=O)NCc3ccccn3)CC2)cc1 (configuration not stated)	-2%	.	7.9µM*	.	.	.
c1ccc(CSc2nnc(-c3cccs3)o2)cc1	10%[38.3 µM]	18	-5%	4	20µM*	0%
Oc1ccccc1C(=S)N1CCCCCC1	41%[38.3 µM]	?	25µM*	11	8.9µM*	8%
CC(C)Oc1ccc(OCCn2c(=S)[nH]c3c(N)ncnc32)cc1	-2%	.	10µM*	.	.	.
Cc1ccc(-c2csc(=Nc3cccnc3)n2CCCN2CCCC2=O)cc1C	3%	153	7.9µM*	.	-11%	0%
COc1ccccc1NC(=O)Nc1ccc(Cl)c(S(=O)(=O)Nc2ccccc2OC)c1	-7%	44	-12%	.	-19%	-7%
O=c1c(C(c2ccc(O)cc2)c2c(O)nc3n(c2=O)CCCS3)c(O)nc2n1CCCS2	-14%[38.3 µM]	-7	?	-7	?	-15%
